Only some compounds are listed: those with a hit (about 3% of all), similar ones and a draw of the others.
Fh CTSL1 inh: cathepsin L1 inhibition, PFM18AAP counter-screen. recombinant F. hepatica cathepsin L1, Z-Leu-Arg-MCA fluorescence. inhibition, % at 5.96 µM. hit rate 0.49% among 300,000. AID 1906;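 active = inhibition above the mean of all tested compounds plus 3 SD, set per screening campaign, cut at about 17% in these data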
PAFAH1B3 inh: blocks human PAF acetylhydrolase 1B catalytic subunit 3; recombinant PAFAH1B3, FP-rhodamine probe, fluorescence polarization; inhibition, % at 3.39 µM; hit rate 0.28% among 340,000; AID 492972;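 active = inhibition above the screen-wide average of all tested compounds plus 3 SD, cut at about 25% in these data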
PAFAH2 FP inh: PAFAH2 (human) inhibition; Q99487; recombinant PAFAH2, FP-rhodamine activity probe, fluorescence polarization; inhibition, % at 3.39 µM; hit rate 0.99% among 340,000;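 active = inhibition above the mean over all tested compounds plus 3 SD, cut at about 30% in these data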;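 also: inhibitors block probe labeling of enzyme so polarization drops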
PP5 inh: inhibitors of human protein phosphatase 5 (PP5) | P53041 | purified PP5c, OMFP substrate fluorescence | inhibition, % at 6.7 µM | hit rate 0.18% among 320,000;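 active = inhibition above the campaign's mean inhibition across all tested compounds plus 3 SD, cut at about 9.5% in these data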
pPAFAH FP inh: inhibitors of human plasma PAF acetylhydrolase (pPAFAH); Q13093; recombinant pPAFAH, FP-rhodamine probe fluorescence polarization; inhibition, % at 3.39 µM; hit rate 1.5% among 330,000;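 active = inhibition above the mean inhibition across the screen plus 3 SD, cut at about 25% in these data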;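 also: inhibitors block binding of the rhodamine activity-based probe so polarization drops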
Target sequence (Q13093 whole entry, looked up): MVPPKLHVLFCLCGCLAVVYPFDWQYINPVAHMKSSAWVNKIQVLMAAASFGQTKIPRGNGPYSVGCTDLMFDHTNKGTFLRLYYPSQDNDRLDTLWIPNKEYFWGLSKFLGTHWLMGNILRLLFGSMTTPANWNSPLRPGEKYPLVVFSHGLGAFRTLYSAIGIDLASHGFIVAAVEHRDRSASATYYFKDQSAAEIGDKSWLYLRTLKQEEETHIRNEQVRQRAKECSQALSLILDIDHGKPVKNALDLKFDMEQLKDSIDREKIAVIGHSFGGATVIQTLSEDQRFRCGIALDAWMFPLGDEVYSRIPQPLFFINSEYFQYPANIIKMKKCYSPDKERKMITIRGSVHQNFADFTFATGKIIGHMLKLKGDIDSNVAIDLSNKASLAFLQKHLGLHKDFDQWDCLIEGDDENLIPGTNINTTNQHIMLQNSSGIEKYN
PAFAH1B2 FP inh: PAFAH1B2 (human) inhibition. inhibition, % at 3.39 µM. recombinant PAFAH1B2, FP-rhodamine activity probe, fluorescence polarization. hit rate 1.2% among 340,000. P68402. AID 492953;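 active = inhibition above the mean of all tested compounds plus 3 SD, cut at about 24% in these data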
Target sequence (P68402 whole entry, looked up): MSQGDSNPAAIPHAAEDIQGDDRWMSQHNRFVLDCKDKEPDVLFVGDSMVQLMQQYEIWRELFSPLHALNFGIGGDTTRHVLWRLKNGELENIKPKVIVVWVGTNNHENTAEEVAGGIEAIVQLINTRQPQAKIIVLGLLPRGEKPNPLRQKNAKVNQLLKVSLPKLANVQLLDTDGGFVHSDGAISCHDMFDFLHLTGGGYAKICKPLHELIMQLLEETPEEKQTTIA
A number is an active result; i = inactive; nt = not tested or not shown; ! = not active in a repeat.

SMILES | Fh CTSL1 inh | PAFAH1B3 inh | PAFAH2 FP inh | PP5 inh | pPAFAH FP inh | PAFAH1B2 FP inh
CCc1cc(C(=O)N(C)CC(=O)Nc2c(Cl)cccc2Cl)sc1C | nt | i | i | i | i | i
Cc1ccc(NC(=O)CN2CCC(C(=O)c3ccc4c(c3)OCCO4)CC2)cc1 | i | i | i | i | i | i
C/C(=N\Nc1ccc(Cl)c(C(=O)O)c1)c1ccc(Br)s1 | i | i | i | i | 27 | i
CCN(CC)c1ccc(/C=C2\C(=O)c3ccc(C(=O)O)cc3C2=O)cc1 | i | i | i | i | 28 | i
CC1=C(C(=O)OC2CCCCC2)C(c2ccc(F)cc2)NC(=O)N1 (configuration not stated) | i | i | i | i | i | i
COc1ccc(OCCCC(=O)OCC(=O)Nc2ccc(Cl)cn2)cc1 | i | i | i | i | 26 | i
Cc1ccc(S(=O)(=O)NCCSc2ncccn2)cc1 | i | i | i | i | i | i
Cc1noc(C)c1COC(=O)c1csc2c1CCC(C)C2 (configuration not stated) | nt | i | i | i | i | i
COc1ccc(N(CC(=O)NC2CCCC2)C(=O)c2ccc(C)s2)cc1OC | i | i | i | i | i | i
COc1cc(NC(=O)CSc2ncnc3scc(-c4ccccc4)c23)c(C(=O)O)cc1OC | i | i | i | i | 30.9 | i
C/C(=N\NC(=O)c1ccc(Br)cc1)C1C(=O)c2ccccc2C1=O | i | 29 | i | i | 25 | i
N#Cc1c(Nc2ccccc2)sc(C(=O)C2CC2)c1N | i | i | i | i | i | 28
COc1ccc(N=C2NC(=O)/C(=C\C=C\c3ccccc3)S2)cc1 | i | i | i | i | i | i
O=C(O)C1CCCN(S(=O)(=O)c2ccc(Cl)s2)C1 (configuration not stated) | i | i | i | i | i | 29
Cc1ccc(OCC(=O)Nc2ccc([N+](=O)[O-])cc2)cc1 | i | i | i | i | i | i
N#CC1=C(N)Oc2n[nH]c(-c3cccs3)c2C1c1ccncc1 (configuration not stated) | i | i | i | i | i | i
O=C(N/N=C/c1ccc(O)cc1O)NC12CC3CC(CC(C3)C1)C2 | i | i | i | i | i | i
CC1Cc2ccccc2N1S(=O)(=O)c1cccc(C(=O)OCC(=O)NC2CCS(=O)(=O)C2)c1 (configuration not stated) | i | i | i | i | i | 26
CN(C)c1ccc(Cc2cc3c(O)ccc(O)c3cc(Cc3ccc(N(C)C)cc3)c2=O)cc1 | nt | 34 | 39 | nt | nt | i
CN(c1ccc(Cl)cc1)S(=O)(=O)c1nnc(NC(=O)C(C)(C)C)s1 | nt | i | i | nt | nt | 28
O=[N+]([O-])c1ccc(O)c(C=Nc2ccc3oc(Cc4ccc(Cl)cc4)nc3c2)c1 | i | nt | nt | i | 46 | nt
COc1ccc(NC(=O)c2[nH]c(C)c(C(C)=O)c2C)cc1S(=O)(=O)N1CCOCC1 | i | i | i | i | i | i
CCCCOc1ccc2c(c1)C(=O)c1cc(O)ccc1-2 | i | i | i | i | i | i
CCC(C)(C)C1CCC2(CC1)NC(=O)N(CC(=O)NCCOc1ccccc1)C2=O (configuration not stated) | nt | i | i | i | i | 28.5
O=C(CSc1nc2ccccc2s1)NNC(=S)Nc1ccc(Br)cc1 | i | i | i | i | i | 24
SMILES | Fh CTSL1 inh | PAFAH1B3 inh | PAFAH2 FP inh | PP5 inh | pPAFAH FP inh | PAFAH1B2 FP inh
CC(CN1CCCC1)OC(=O)c1ccc(Br)cc1 (configuration not stated) | i | i | i | i | i | i
C/C(N)=C(/C#N)C(=O)COC(=O)CCSc1ccccc1 | i | i | i | i | i | 27!
O=C(N/N=C/C1C(c2ccccc2)C1(Cl)Cl)c1cccc(Cl)c1 (configuration not stated) | i | i | i | i | i | 29
O=C(OCc1nnc(-c2ccccc2)o1)c1cc(=O)c2ccccc2o1 | i | i | i | i | i | i
CCOC(=O)C1CCCN(C(=O)COc2ccc(C(=O)c3ccc(F)cc3)cc2)C1 (configuration not stated) | nt | i | i | nt | i | i
O=C(O)c1ccccc1-c1ccccc1C(=O)NCc1cccc(C(F)(F)F)c1 | i | i | i | i | i | 29
O=C(CN1CSCC1=O)N1CCN(S(=O)(=O)c2ccc(Cl)cc2)CC1 | nt | i | i | i | i | 29
O=C1c2cccnc2C(=O)N1Cc1ccc(S(=O)(=O)N2CCN(c3ccccc3)CC2)cc1 | i | i | i | i | i | i
COc1ccc(CCNC(=O)c2cc(-c3ccccc3)c(N3CCOCC3)s2)c(OC)c1OC | i | i | i | i | i | i
Cc1ccc(NC(=O)C2C3CCC(O3)C2C(=O)O)cc1Cl (configuration not stated) | i | i | i | 75 | i | i
CCC(C)(O)c1[nH]c2ccc(C(=O)OC)cc2c1C (configuration not stated) | i | i | i | i | i | i
O=C(CCn1nnc2ccccc21)Nc1nnc(Cc2ccccc2)s1 | i | i | i | i | i | 27
CC(=O)c1cccc(NC(=O)CSc2ccc(-c3ccco3)nn2)c1 | i | i | i | i | i | i
Cc1ccc(CSc2nnc(CNc3ccc(F)cc3)o2)cc1 | i | i | i | i | i | 26
COCCOc1cc(NC(=O)c2ccccc2)c(Cl)cc1Cl | i | i | i | i | i | i
COC(=O)C(Cc1ccc(O)cc1)NC(=O)C(C)NC(=O)c1ccc(C(C)(C)C)cc1 (configuration not stated) | i | i | i | i | i | 27
O=C(O)C1C2CCC(O2)C1C(=O)Nc1ccc(F)c(Cl)c1 (configuration not stated) | i | i | i | 71 | i | i
Oc1ccc(NCc2ccccc2OCc2ccccc2)cc1 | i | i | i | i | 26 | i
NC(=O)CCC(NS(=O)(=O)c1ccc(Cl)cc1)C(=O)NCc1ccc(Cl)cc1 (configuration not stated) | i | i | i | i | i | 24
O=c1[nH]cnc2c1c(-c1ccccc1)cn2-c1cccc(Cl)c1 | i | i | i | i | 34.3 | i
COc1ccc(NC(=O)c2cccc(S(=O)(=O)N3CCCCCC3)c2)cc1 | i | i | i | i | i | i
CCOC(=O)/C=C/C(=O)Nc1ccc(-c2nnc3n2CCCCC3)cc1 | 37 | i | i | i | i | i
COc1ccc(-c2oc3ccccc3c2C(=O)OCc2ccccc2)cc1 | i | i | i | i | i | i
COc1ccc(N2C(=O)c3ccccc3C2O)cc1 (configuration not stated) | i | i | i | i | i | i
Cc1nnc(SCC(=O)N(CCC#N)c2ccc3c(c2)OCCO3)s1 | nt | i | i | i | i | i
SMILES | Fh CTSL1 inh | PAFAH1B3 inh | PAFAH2 FP inh | PP5 inh | pPAFAH FP inh | PAFAH1B2 FP inh
O=C(Nc1sc2c(c1C(=O)O)CCCC2)c1ccc(F)cc1 | nt | i | i | nt | nt | i
CC(C)C1Cc2c(sc3ncnc(NN)c23)CO1 (configuration not stated) | i | i | i | i | i | i
CN(CC(=O)N1CCc2[nH]c3ccc(F)cc3c2C1)CC1OCCO1 | i | nt | nt | i | i | nt
Cn1c(SCC(=O)c2ccc(O)c(O)c2)nnc1-c1ccccc1 | nt | i | i | nt | nt | i
COc1ccc(OC)c2[nH]c(C(=O)N/N=C/c3ccccc3O)cc12 | i | 42 | 30 | i | i | 34
COc1ccc(Cc2nnc(SCC(=O)N3CCCCC3)o2)cc1 | 17 | i | i | i | i | i
C=CCn1ccc(=O)nc1SC | nt | i | i | nt | nt | i

High-throughput results deposited in PubChem BioAssay by The Scripps Research Institute Molecular Screening Center.
